In PubChem BioAssay AID743279 (National Center for Advancing Translational Sciences (NCATS), 2014) one finds activity change data, which are given here for 56 compounds.

Molecules are shown by their SMILES. The whole screen tested about 360,000 compounds, of which about 17,000 (4.7%) were called active. Another 5% or so got no clear call; they are omitted. The full list was thinned out, with actives kept by preference. Values without a mark were called inactive. No stated cut-off is given here; in the data, active means activity change below about -50%; inconclusive means mostly about -30% to -49%; inactive means weaker than that.
On the % scale 0 is the no-effect control and ±100 the full control effect.

The nature of the test: qHTS for Inhibitors of Inflammasome Signaling: IL-1-beta AlphaLISA Primary Screen. The following applies: THP-1 LPS/ATP IL-1B secretion, 16 h; at 57.5 µM, stronger effect = lower value. From the text: Inflammasomes are a set of intracellular multi-protein complexes that enable autocatalytic activation of inflammatory caspases and drive the innate immune response to counter harmful agents. […] A qHTS assay, based on AlphaLISA technology, was developed to screen the Molecular Libraries Small Molecule Repository (MLSMR) to look for novel inflammasome inhibitors. The assay detects IL-1B using AlphaLISA anti-IL-1B acceptor and donor beads. A decreased emission signal, indicating reduced IL-1B secretion, is the desired outcome for this assay. NIH Chemical Genomics Center [NCGC] NIH Molecular Libraries Probe Centers Network [MLPCN] MLPCN Grant: MH095513 Assay Provider: Shyam Biswal Ph.D., Johns Hopkins University Immunity. 2012 Jul 27;37(1):85-95. PMID: 22819042 [2] Curr Pharm Des. 2012;18(16):2320-8. PMID: 22390695
Three microliters containing 3000 THP-1 cells were dispensed into the wells of solid, white, tissue culture treated Greiner 1,536-well plates. Library compounds and positive control, Glyburide, were pin-transferred (23 nL) by a Kalypsys pin-tool equipped with a 1,536-pin array, resulting in final compound concentration ranges of 2.5 nM to 57.5 uM. After 1 hr of cell culture incubation (37 °C, 5% CO2), 1 microL of 1 microg/mL lipopolysaccharide (250 ng/mL, final) and 5 mM ATP (1.25 mM, final) were added to stimulate the cells. After 16 hr of cell culture incubation with the compounds, 1.5 uL of anti-IL-1B acceptor beads (6 ug/mL, final) and biotinylated antibody (0.6 nM, final) were added to the plate, followed by a 1 hr incubation at ambient temperature. To detect the secreted IL-1B, 1.5 uL of AlphaLISA SA-Donor beads (24 ug/mL, final) were added, followed by 30 min of incubation in the dark at ambient temperature. The AlphaLISA signal was read by a PerkinElmer EnVision plate reader with an ultrasensitive luminescence detector and 1536 Plate HTS AlphaScreen aperture (excitation of 680nm and emission of 615nm).
As to `CC(C)C[C@H]1CNC(=S)N1C[C@H]1CCCN1C[C@H](Cc1ccc(O)cc1)N1C[C@H](Cc2ccc(O)cc2)N(CC2CCCCC2)C1=S`, the activity change is -11.2%.

Take `O=C(/C=C/c1cccs1)c1cc(Cl)ccc1OC(=O)N1CCOCC1`: the activity change was -111% (active).

With `CCOc1ccc(CC(=O)NC2CCN(Cc3ccccc3)CC2)cc1`, the activity change was 0%.

With `COC(=O)c1ccccc1N=NNc1ccc([N+](=O)[O-])cc1`, the activity change was -18.2%.

`CCOC(=O)c1ccccc1OC(=O)Oc1ccccc1C(=O)OCC`: the activity change was -16.9%.

For `COCCNC(=O)/C(C#N)=C/c1nc(N(C)C)n(-c2ccc(F)cc2)c1Cl`, the activity change is -69.9% (active).

Regarding `Cc1cc([N+](=O)[O-])c(=O)[nH]c1C`, the activity change is 26.9%.

Consider `COc1ccc(CCNc2nc(-c3cccc(NC(C)=O)c3)cs2)cc1OC`, for which the activity change is -53.6% (active).

For `C/C(=N\NC(=S)NCc1ccccc1)c1ccc(Cl)cc1`, the activity change is 0%.

With `CCOC(=O)c1ccc(NC(=O)c2nc[nH]c2C(=O)N[C@@H](CCCCNC(=O)OC(C)(C)C)C(=O)OC(C)(C)C)cc1`, the activity change is -62.8% (active).

Take `COc1ccc(CCNC(=O)c2cnc(Cl)c(Cl)c2)cc1`: the activity change is -107% (active).

Take `COc1cc(C(=O)OCCCN2CCOCC2)cc(OC)c1OC`: the activity change is -2.32%.

Turning to `Fc1ccccc1COc1ccccc1CNCc1ccncc1`, the activity change was -61.1% (active).

As for `CCN(CCCNC(=O)CSc1cc(=O)n(C)c2cc(Cl)ccc12)Cc1ccccc1`, the activity change is -66.3% (active).

`CC(=O)Nc1ccc(C=CC(=O)c2ccc([N+](=O)[O-])cc2)cc1`: the activity change is 1.95%.

In the case of `COc1ccc(CN(C)C(=O)Cc2ccsc2)c(OC)c1OC`, the activity change is 40.4%.

Turning to `CCC(C)Sc1nc2c(c(=O)[nH]c(=O)n2C)n1CC(O)COc1cccc2ccccc12` (stereo unspecified), the activity change is 23.6%.

Regarding `Cc1ccccc1S(=O)(=O)NC(=O)C1(C)CCN1C(=O)C1(c2ccc(Cl)cc2)CC1` (stereo unspecified), the activity change is 22.8%.

On to `CCCCCCCNC(=O)C1(CC2CC(c3cccc(Br)c3)=NO2)CCN(C(=O)c2cc(OCC)c(OCC)c(OCC)c2)CC1` (stereo unspecified), for which the activity change is -24.2%.

Consider `COC(=O)C[C@@H]1C=C[C@@H](NC(=O)c2ccc3c(c2)OCO3)[C@@H](CO)O1`, for which the activity change was 7.5%.

As to `O=C(NCc1ccccc1Cl)c1csc([C@@H]2O[C@H](CO)[C@@H](O)[C@H]2O)n1`, the activity change is 6.54%.

Turning to `CSc1nc2ccc(NC(=O)c3c(F)cccc3F)cc2s1`, the activity change is -101% (active).

`CCCCNC(=O)C[C@@H]1C[C@@]2(C(=O)OCC)CCC=C2N(Cc2cccc3ccccc23)C1=O`: the activity change is -0.516%.

With `NCCCCC(C(=O)O)N(C(=O)OCc1ccccc1)C(=O)OCc1ccccc1` (stereo unspecified), the activity change is -16.2%.

For `O=C(CSc1nc2cccc(F)c2c(=O)n1-c1ccccc1)Nc1ccc2c(c1)CCC2`, the activity change is 0%.

Consider `C[C@H](CO)N1C[C@H](C)[C@H](CN(C)CC2CC2)Oc2ccc(NC(=O)CCN3CCOCC3)cc2C1=O`, for which the activity change is 18.8%.

As to `CCc1ccccc1NC(=O)[C@@H]1CCC(=O)N1C1OC(=O)c2c1ccc(OC)c2OC` (stereo partly specified), the activity change was -9.95%.

On to `COCc1cccc(-c2csc(C(O)c3ccc(F)cc3)n2)c1` (stereo unspecified), for which the activity change was -9.62%.

For the compound `CCCc1nc(SCC(=O)Nc2ccc(S(=O)(=O)N(C)C)cc2)c2ccccc2n1`, the activity change is -11.4%.

As to `Nn1cnnc1N/N=C/c1cc([N+](=O)[O-])c(Cl)cc1Cl`, the activity change is -61.8% (active).

For the compound `C/C(=N/Nc1ccc(Cl)cc1)c1cnnc(-c2ccccc2)n1`, the activity change is 58.2%.

With `COc1cc(C=O)c(Br)cc1OCC(=O)NCc1ccccc1`, the activity change was -25.7%.

For `CSCCC(NS(=O)(=O)c1ccc(C)cc1)C(=O)NCCc1c[nH]c2ccccc12` (stereo unspecified), the activity change is -1.87%.

As for `COc1ccc2c(c1)O/C(=C\c1ccccc1O)C2=O`, the activity change was 45.7%.

As for `c1ccc2c(C[n+]3csc4ccccc43)cccc2c1`, the activity change was -14.6%.

With `O=C(O)CC1=C(Nc2ccccc2)C(=O)N(c2ccccc2)C1c1ccc(Cl)cc1` (stereo unspecified), the activity change is 0%.

Turning to `CCN1C(=O)[C@@H]2[C@@H]3CN(S(=O)(=O)c4ccccc4C)[C@@H](c4ccc(Cl)cc4)[C@@H]3C(=O)C[C@@H]2C1=O`, the activity change was -15.9%.

Consider `CC1(C(=O)NS(=O)(=O)c2ccccc2)CCN1C(=O)C1CCCCC1` (stereo unspecified), for which the activity change was 25.7%.

For `C/C(=N\N(C)C)c1ccc(OCCOc2ccc([N+](=O)[O-])cc2)cc1`, the activity change was -52.7% (active).

`CCN(CC)c1ncnc2c1ncn2[C@H]1CN(Cc2cccs2)C[C@@H](CO)O1`: the activity change is -12%.

As for `Cc1ccc(S(=O)(=O)Nc2ccc3c(c2)C(=O)N([C@H](C)CO)C[C@@H](C)[C@@H](CN(C)C(=O)Nc2cccc4ccccc24)O3)cc1`, the activity change was -20.3%.

Consider `C[C@H](NC(=O)CC[C@H]1O[C@@H](n2ccc(=O)[nH]c2=O)[C@H](O)[C@@H]1O)c1cccc2ccccc12`, for which the activity change was 0%.

As for `CCOC(=O)Nc1sc(C(=O)N(C)C)c(C)c1C(=O)OCC`, the activity change was 20.1%.

In the case of `O=C(Nc1nnc(C2CC2)s1)c1ccccn1`, the activity change is 12.6%.

`CCCN(CC(=O)Nc1ccccc1C)C(=O)c1ccc(OCC(=O)N2CCOCC2)c(OCC)c1`: the activity change was -6.14%.

`Cc1cccc(NC(=O)CSc2nc3[nH]ncc3c(=O)[nH]2)c1`: the activity change is 9.71%.

For `O=C1CSC(c2ccc(Cl)cc2)N1` (stereo unspecified), the activity change was 0%.

`COc1ccc(OC)c(Nc2nc(-c3ccc(O)c(O)c3)cs2)c1`: the activity change was -70% (active).

Consider `CC(C)OCCCNC(=O)CN1C(=O)/C(=C/c2ccccc2F)Oc2ccccc21`, for which the activity change was 14.1%.

With `O=C(Nc1ccc2ccccc2c1)Nc1ccc2snnc2c1`, the activity change is -98.9% (active).

With `COc1ccc2nc(SCC(=O)Nc3c(C)cc(C)cc3C)[nH]c2c1`, the activity change is 15.5%.

As to `COc1ccc(-c2cc3nc(NCCOc4ccccc4)ccn3n2)cc1`, the activity change was -17.4%.

As for `CCOc1ccc2[nH]c(C(=O)N/N=C/c3cccc(OC)c3OC)cc2c1`, the activity change is 0%.

`Nc1[nH]c(C(=O)c2ccccc2)c(-c2ccc(Br)cc2)c1C(=O)NC1CC1`: the activity change is 12%.

In the case of `COc1cc(S(=O)(=O)N(Cc2cccs2)C2CC2)ccc1-n1cnnn1`, the activity change was 0%.

Take `Cc1ccccc1C(=O)NCC(c1ccco1)N1CCc2ccccc21` (stereo unspecified): the activity change is -20.8%.
